{"source": "the supplement of paper PMC6411743", "assay_in_all_cases": "NP40-soluble protein abundance relative to vehicle (solubility fold change) (ratio); higher = more soluble protein in presence of ATP", "key": {"[1]": {"target": "T1, SPAG7 (UniProt O75391)", "T1 sequence (whole entry)": "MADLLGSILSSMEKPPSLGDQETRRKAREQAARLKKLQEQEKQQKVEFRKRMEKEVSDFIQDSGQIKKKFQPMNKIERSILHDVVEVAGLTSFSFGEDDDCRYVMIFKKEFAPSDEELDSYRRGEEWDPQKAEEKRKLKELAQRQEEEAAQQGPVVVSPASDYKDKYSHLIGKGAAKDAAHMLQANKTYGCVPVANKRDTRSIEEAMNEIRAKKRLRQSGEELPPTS", "summary_of_the_method": "(§1)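 Eight concentrations, 0.1 to 10 mM, were tested on Jurkat crude lysate for 10 min at room temperature and then 3 min at 37 °C, in three independent experiments. The lysate was solubilised with 0.8% NP40 and benzonase, ultracentrifuged, and the supernatant TMT-labelled for LC-MS/MS. Each value is the fold change against the detergent-processed vehicle in its own replicate, from vsn-normalised intensities.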"}, "[2]": {"target": "T2, UniProt O95294|O95294-2|O95294-3|O95294-4", "T2 sequence (whole entry)": "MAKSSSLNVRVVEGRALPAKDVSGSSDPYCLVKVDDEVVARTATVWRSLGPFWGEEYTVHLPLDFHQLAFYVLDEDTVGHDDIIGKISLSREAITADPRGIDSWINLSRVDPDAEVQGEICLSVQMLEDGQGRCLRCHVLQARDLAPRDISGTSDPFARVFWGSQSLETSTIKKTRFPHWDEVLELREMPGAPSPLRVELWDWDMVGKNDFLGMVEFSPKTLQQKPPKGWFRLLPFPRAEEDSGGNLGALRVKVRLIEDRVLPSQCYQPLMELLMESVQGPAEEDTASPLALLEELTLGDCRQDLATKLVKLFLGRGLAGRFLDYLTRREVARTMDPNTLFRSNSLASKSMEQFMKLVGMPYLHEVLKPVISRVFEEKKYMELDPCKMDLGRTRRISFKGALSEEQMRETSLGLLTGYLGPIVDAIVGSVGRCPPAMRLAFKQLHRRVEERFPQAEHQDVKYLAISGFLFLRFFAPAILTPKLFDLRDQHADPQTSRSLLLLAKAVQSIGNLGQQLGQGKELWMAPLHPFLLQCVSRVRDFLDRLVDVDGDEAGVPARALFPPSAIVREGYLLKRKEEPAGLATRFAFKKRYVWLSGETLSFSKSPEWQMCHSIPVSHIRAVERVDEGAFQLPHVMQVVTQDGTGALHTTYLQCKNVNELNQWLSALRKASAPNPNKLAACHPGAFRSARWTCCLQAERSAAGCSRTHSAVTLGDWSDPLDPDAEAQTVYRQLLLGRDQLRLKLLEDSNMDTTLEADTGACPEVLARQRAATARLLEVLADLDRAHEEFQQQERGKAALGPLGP", "summary_of_the_method": "as §1"}, "[3]": {"target": "T3, UniProt O95379-3|O95379-4", "T3 sequence (whole entry)": "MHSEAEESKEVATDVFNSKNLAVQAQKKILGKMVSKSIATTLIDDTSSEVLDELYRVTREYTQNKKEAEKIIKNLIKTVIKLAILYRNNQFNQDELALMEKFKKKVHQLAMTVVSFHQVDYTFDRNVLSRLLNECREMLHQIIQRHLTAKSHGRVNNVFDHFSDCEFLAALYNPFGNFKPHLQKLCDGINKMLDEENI", "summary_of_the_method": "as §1"}, "[4]": {"target": "T4, UniProt O95983|O95983-2|K7EIE8", "T4 sequence (whole entry)": "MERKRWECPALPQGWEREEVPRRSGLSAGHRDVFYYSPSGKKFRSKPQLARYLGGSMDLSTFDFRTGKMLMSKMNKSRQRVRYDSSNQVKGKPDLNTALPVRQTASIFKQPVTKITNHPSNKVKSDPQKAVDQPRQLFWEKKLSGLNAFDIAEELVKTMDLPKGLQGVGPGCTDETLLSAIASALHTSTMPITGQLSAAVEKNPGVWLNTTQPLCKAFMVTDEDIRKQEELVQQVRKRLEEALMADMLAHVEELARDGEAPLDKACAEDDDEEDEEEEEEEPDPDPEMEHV", "summary_of_the_method": "as §1"}}, "note": "± gives the standard deviation of the averaged measurements. The full data set covers some 6,500 targets. This sample favours those with the largest changes."}
{"compound": "Nc1ncnc2c1ncn2[C@@H]1O[C@H](COP(=O)(O)OP(=O)(O)OP(=O)(O)O)[C@@H](O)[C@H]1O", "note": "[adenosine triphosphate]", "values": [{"measurement": "NP40-soluble protein abundance", "setting": "[1]; concentration: 2mM", "result": "0.964 ± 0.047"}, {"measurement": "NP40-soluble protein abundance", "setting": "[1]; concentration: 4mM", "result": "0.964 ± 0.04"}, {"measurement": "NP40-soluble protein abundance", "setting": "[1]; concentration: 6mM", "result": "0.969 ± 0.046"}, {"measurement": "NP40-soluble protein abundance", "setting": "[1]; concentration: 8mM", "result": "0.9594 ± 0.0036"}, {"measurement": "NP40-soluble protein abundance", "setting": "[1]; concentration: 10mM", "result": "0.903 ± 0.058"}, {"measurement": "NP40-soluble protein abundance", "setting": "[2]; concentration: 1mM", "result": "0.95 ± 0.03"}, {"measurement": "NP40-soluble protein abundance", "setting": "[2]; concentration: 2mM", "result": "0.96 ± 0.069"}, {"measurement": "NP40-soluble protein abundance", "setting": "[2]; concentration: 4mM", "result": "1.01 ± 0.058"}, {"measurement": "NP40-soluble protein abundance", "setting": "[2]; concentration: 6mM", "result": "0.994 ± 0.11"}, {"measurement": "NP40-soluble protein abundance", "setting": "[2]; concentration: 8mM", "result": "0.962 ± 0.13"}, {"measurement": "NP40-soluble protein abundance", "setting": "[2]; concentration: 10mM", "result": "0.965 ± 0.15"}, {"measurement": "NP40-soluble protein abundance", "setting": "[3]; concentration: 1mM", "result": "0.855 ± 0.036"}, {"measurement": "NP40-soluble protein abundance", "setting": "[3]; concentration: 2mM", "result": "0.93 ± 0.019"}, {"measurement": "NP40-soluble protein abundance", "setting": "[3]; concentration: 4mM", "result": "0.885 ± 0.032"}, {"measurement": "NP40-soluble protein abundance", "setting": "[3]; concentration: 6mM", "result": "0.9504 ± 0.0062"}, {"measurement": "NP40-soluble protein abundance", "setting": "[3]; concentration: 8mM", "result": "0.932 ± 0.035"}, {"measurement": "NP40-soluble protein abundance", "setting": "[3]; concentration: 10mM", "result": "0.85 ± 0.1"}, {"measurement": "NP40-soluble protein abundance", "setting": "[4]; concentration: 1mM", "result": "1.03 ± 0.12"}, {"measurement": "NP40-soluble protein abundance", "setting": "[4]; concentration: 2mM", "result": "0.983 ± 0.078"}, {"measurement": "NP40-soluble protein abundance", "setting": "[4]; concentration: 4mM", "result": "0.98 ± 0.035"}]}
